Measured values from ChEMBL document CHEMBL3988442, “University of Dundee, Small-Polar-MMV Screening Library” (2021).
The whole screen tested about 48,000 compounds, of which about 13,000 (27%) showed an effect of 50% or more. Some of the results follow.

System: Wolbachia pipientis
Experiment: Anti-Wolbachia Cell-Based Screen
Assay type: functional
Set-up: scale not given: in the data most compounds retested in dose-response had high values
Settings: 5 µM

| Structure (SMILES) | Percent Effect [%] |
| --- | --- |
| O=C1CCOC[C@]2(CN(Cc3ccccc3)C[C@H]2c2cccc(F)c2)N1 | 100.5 |
| Cc1ccc(C(=O)N2CCCC(NC(=O)C(C)C)C2)c(O)c1 (stereo unspecified) | 9.198 |
| CCN(CC)C(=O)Cn1cc(C(=O)NCCCc2scnc2C)nn1 | 7.072 |
| COc1cc2c(cc1OC)S(=O)(=O)N(Cc1ccccc1C)C2=O | -3.651 |
| Cn1ncnc1-c1ccnc(NCCCc2ccncc2)n1 | -3.782 |
| Cc1cc(CN2CCC(N(C)Cc3nnc(C4CC4)n3C)C2)on1 (stereo unspecified) | 124.1 |
| COc1c(CNC2(c3noc(C)n3)CCC2)c(C)nn1C.Cl | -0.07917 |
| COc1ccccc1OC1CCN(Cc2cnc(N(C)C)nc2)CC1 | -4.548 |
| NC(=O)C(CNC(=O)CCc1ccsc1)Cc1ccc(F)cc1 (stereo unspecified) | 115.1 |
| CC(C)(C)C(NC(=O)CCS(C)(=O)=O)c1ccc(F)cc1F (stereo unspecified) | 7.431 |
| CCCc1noc(C(C)N2CC(n3cccn3)C2)n1 (stereo unspecified) | 2.136 |
| FC(F)(F)c1ccc(-n2ccnc2-c2cc3n(n2)CCNC3)cn1 | 0.08182 |
| Cc1nc(CN2C(=O)CCC23CCN(Cc2ccoc2)CC3)cs1.O=C(O)C(F)(F)F.O=C(O)C(F)(F)F | 99.35 |
| Cc1cc2n(n1)CC(CNC1CCN(CCc3ccccc3)CC1)CN2 (stereo unspecified) | 3.275 |
| CC(C)n1ccnc1C1CCN(C(=O)c2ccccc2N(C)C)CC1 | -47.93 |
| O=C(NCc1ccccc1F)NCC(O)c1cccc(F)c1 (stereo unspecified) | 109.5 |
| COC(=O)c1ccc(N2CCN(C(=O)C3CCC3)C(C)C2)cc1 (stereo unspecified) | -8.706 |
| Cc1nc2c(c(N3CCCOCC3)n1)CCN(c1nccs1)CC2 | 108.7 |
| CCn1cc(CN2CCCN(C(=O)CCN3CCCC3=O)CC2)cn1 | 112.3 |
| COCCN1CCOCC12CCN(c1cnccn1)CC2.O=C(O)C(F)(F)F | 110.8 |
| CN(C)C[C@H]1O[C@H](Cc2cc(-c3ccccn3)on2)CC[C@@H]1O | -5.695 |
| O=C1CN(CC[C@@H](O)c2ccccc2)CCN1c1ccccc1Cl | -4.837 |
| COCC(=O)N1CCCC(c2cc(C(F)F)n3ncnc3n2)C1.Cl (stereo unspecified) | 109.8 |
| Cn1cc(N2CCC(NC(=O)c3c(F)cccc3Cl)C2=O)cn1 (stereo unspecified) | -23.29 |
| CC(C)CC(=O)N1CCc2ccc(S(=O)(=O)N3CCN(C)CC3)cc2C1 | 0.4144 |
| COc1ccc(CNC2CCN(c3ccccc3)C2)c(OC)c1OC (stereo unspecified) | -16.13 |

| Structure (SMILES) | Percent Effect [%] |
| --- | --- |
| CCc1nc(C2CCCN2C(=O)c2ccoc2C)no1 (stereo unspecified) | -2.017 |
| Cn1nc(C(=O)N2CCCCC2c2nc3cc(F)ccc3[nH]2)ccc1=O (stereo unspecified) | 6.226 |
| COc1ccc(C2CC(=O)Nc3c2nc2n3CCCC2)cc1OC (stereo unspecified) | 9.396 |
| CCc1ccc(CN2CCC3(CCCN(C(=O)N(C)C)C3)C2)o1 (stereo unspecified) | 2.362 |
| c1ccc(Cc2noc(CN3CCCCC3Cn3cccn3)n2)cc1 (stereo unspecified) | 121.7 |
| Cc1ncc(CNC(=O)CCOc2ccccc2)c(C2CCCN2C)n1 (stereo unspecified) | -4.417 |
| CC(NC(=O)N(C)Cc1ccncc1)c1nncn1C (stereo unspecified) | 2.48 |
| CCNC(=O)C1CCN(Cc2ccc(C(=O)Nc3nnc(C)s3)cc2)C1 (stereo unspecified) | 100.1 |
| O=C(c1ccco1)N(CC(F)(F)F)C1CCOCC1 | -3.164 |
| O=C(Nc1ccccc1CCO)c1cccc(CN2CC[C@H](O)C2)c1 | -8.564 |
| N#Cc1ccnc(N2CCN(Cc3cccc(F)c3)CC2)c1 | 16.74 |
| Cc1ccc(NCCCNc2nccc(-c3cn(C)nc3C)n2)nc1 | 4.133 |
| COCC1CN(C(=O)c2cccn2C)Cc2cnn(C)c21 (stereo unspecified) | 3.786 |
| Cc1ccc(-c2ccnc(N3CCC4(CCO4)CC3)n2)c(C)n1 | 1.011 |
| COc1ccccc1NC(=O)NC(C)c1nc[nH]n1 (stereo unspecified) | -1.106 |
| Cc1ccc(C)c2c(O)cc(CNCC(N)=O)nc12 | -7.963 |
| Fc1ccc(CC2CCN(Cc3cscn3)CC2)cc1 | 6.196 |
| CCCn1ncc(-c2ccnc(N[C@@H]3C[C@@H]4CC[C@H]3C4)n2)c1C | -16.18 |
| CCc1cnc2c(c1Nc1ccc3c(c1)OCO3)c(=O)n(C)c(=O)n2C | 105.3 |
| CCn1cnnc1CNC(=O)N1CCC(OCc2ccccc2)CC1 | 128.6 |
| CN(Cc1nnc(C2CC2)n1C)C1CCN(CCS(C)(=O)=O)C1 (stereo unspecified) | -20.16 |
| COCC(=O)N1CCC2(CC1)CN(CC1CC1)c1ccc(F)cc12 | 102.5 |
| CCNc1ncc(C(=O)NC2CCSC2)cn1 (stereo unspecified) | 5.956 |
| O=C(O)C(F)(F)F.c1c2c(nn1CC1CCOCC1)C(CNC1CCOCC1)OCC2 (stereo unspecified) | -44.92 |
| O=C(CCc1nc2cccnc2[nH]1)NCc1cccnc1 | 5.887 |
| Cc1cnn(C2CN(c3nc(C)cc(N(C)C)n3)C2)c1 | -14.5 |

| Structure (SMILES) | Percent Effect [%] |
| --- | --- |
| CC1CN(Cc2ccccn2)CCN1c1ccc2nncn2n1 (stereo unspecified) | 99.39 |
| Cc1cc(C)n(CC2CN(CCOc3cccc(C#N)c3)CCO2)n1 (stereo unspecified) | -7.515 |
| CC(C)CNC(=O)c1nc2c(s1)CCN(C(=O)c1cccnc1)CC2 | -3.468 |
| CN1CCCC(c2cncc(C(=O)NCc3ccccc3Cl)n2)C1.O=CO (stereo unspecified) | 120.9 |
| Cc1cc(C)n(Cc2cc(C(=O)N3CCCC3c3nccs3)n[nH]2)n1 (stereo unspecified) | 147.1 |
| COCCN(C)C(=O)Nc1ccc(C(=O)NCCC(=O)OC)cc1 | 9.449 |
| O=C(c1ccco1)N1C[C@H]2CCCN(C(=O)c3ccsc3)[C@H]2C1 | -8.905 |
| Cc1nnc2ccc(N3CCN(Cc4nccn4C)CC3)nn12 | -5.258 |
| CC(C)c1cc(N[C@H](C(N)=O)C(C)C)n2nccc2n1 | -22.97 |
| C[C@@]1(O)CCN(Cc2cc[nH]n2)C[C@H]1Oc1cccc(F)c1 | 94.39 |
| CCCn1ncc(C(=O)NC2CCN(CC3CCCO3)CC2)c1C (stereo unspecified) | 2.131 |
| Fc1cccc(CCN(c2ccc3nnnn3n2)C2CC2)c1 | -14.94 |
| Cn1cccc1C(=O)N1CCO[C@H]2[C@H](OCc3cccnc3)CC[C@@H]21.O=C(O)C(F)(F)F | -1.301 |
| C[C@]1(O)CN(Cc2ncc[nH]2)CC[C@@H]1Oc1cccc(F)c1 | 143.6 |
| O=C(NCc1nnc2n1CCC2)c1ccc(C2CCCO2)s1 (stereo unspecified) | 92.93 |
| CN(Cc1ccco1)Cc1cnc2n1CCN(c1ccccn1)CC2.O=C(O)C(F)(F)F.O=C(O)C(F)(F)F | 10.62 |
| CC(C)n1[nH]c(=O)c2c1NC(=O)CC2c1cccc(OC(F)F)c1 (stereo unspecified) | 18.26 |
| COc1nccnc1-c1cc(NC2CCCC2)nc2[nH]ccc12 | -1.982 |
| Cc1cc(C)cc(CCC(=O)NC(C)c2nnn[nH]2)c1 (stereo unspecified) | -2.993 |
| O=C(CO)N1CCN(C(=O)c2coc3ccccc23)CC1 | -5.618 |
| CC(C)CN1CCC(C(=O)NCCNC(=O)c2ccccc2)CC1 | 10.43 |
| Cc1ccc(-c2nc(CN3CCn4c(nnc4C4CC4)C3)no2)cc1 | -10.52 |
| O=C(NC1CCCC1)C1CCN(c2cc(-n3ccnc3)ncn2)CC1 | -4.5 |
| CC(=O)N1CC[C@@H]2O[C@H](C(=O)Nc3nc(C)cs3)C[C@@H]21 | 101 |
